This is an account of results in PubChem BioAssay AID2284063 (EPA ToxCast).

Inconclusive results are not listed. Active and inactive are the calls of the source. How the source made its calls: active means hit-call score of the fitted dose curve at least 0.9, where 1 is the maximum; inactive means score below 0.9.

As a reminder, the AC50 is the concentration at which the activity in the assay is half-maximal.

Sequence of human BTK TK Kinase, BTK (gene 695) (Q06187 whole entry, looked up): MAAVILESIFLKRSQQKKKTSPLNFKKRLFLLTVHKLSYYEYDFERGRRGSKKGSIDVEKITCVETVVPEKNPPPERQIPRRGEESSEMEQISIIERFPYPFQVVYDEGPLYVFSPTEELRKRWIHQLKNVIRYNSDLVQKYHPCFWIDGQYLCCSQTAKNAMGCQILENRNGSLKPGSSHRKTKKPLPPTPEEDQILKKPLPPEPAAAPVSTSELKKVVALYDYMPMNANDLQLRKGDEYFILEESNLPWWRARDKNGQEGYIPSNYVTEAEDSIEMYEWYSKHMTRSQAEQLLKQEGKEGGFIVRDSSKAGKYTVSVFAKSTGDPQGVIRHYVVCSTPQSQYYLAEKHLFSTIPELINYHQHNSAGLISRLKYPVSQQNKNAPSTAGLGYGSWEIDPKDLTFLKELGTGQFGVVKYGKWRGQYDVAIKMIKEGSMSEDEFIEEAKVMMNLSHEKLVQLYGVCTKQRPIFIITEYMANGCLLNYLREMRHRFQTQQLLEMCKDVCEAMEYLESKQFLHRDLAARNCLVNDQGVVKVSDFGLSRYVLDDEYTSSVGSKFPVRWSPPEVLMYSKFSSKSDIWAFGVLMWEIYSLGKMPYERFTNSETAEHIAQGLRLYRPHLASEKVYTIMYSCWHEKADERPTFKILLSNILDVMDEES

The test has as its target human BTK TK Kinase, BTK (gene 695) (UniProt Q06187). Description: ERF_TW_ENZ_hBTK: Eurofins (ERF) Enzymatic Radiometric [10 uM ATP] LeadHunter Assay for human BTK TK Kinase. As to the method:
ERF_TW_ENZ_hBTK is a biochemical, single-readout assay that uses extracted gene-proteins in a cell-free assay. Measurements were taken 0.5 hour after chemical dosing in a 96-well plate. See BTK Human TK Kinase Enzymatic Radiometric Assay [10 uM ATP], Panlabs.ERF_TW_ENZ_hBTK is an assay component calculated from the ERF_TW_ENZ_hBTK assay. It is designed to measure enzyme activity using a type of enzyme reporter as detected by scintillation counting with radiometry technology.Data from the assay component ERF_TW_ENZ_hBTK was analyzed at the assay endpoint, ERF_TW_ENZ_hBTK, in the positive analysis fitting direction relative to DMSO as the negative control and baseline of activity. Using a type of enzyme reporter, loss-of-signal activity can be used to understand changes in enzymatic activity as they relate to gene BTK. To generalize the intended target to other relatable targets, this assay endpoint is annotated to the kinase intended target family, where the subfamily is tyrosine kinase (tk).
Human recombinant protein kinase BTK expressed in insect Sf21 cells is used. Test compound and/or vehicle is preincubated with 200 ng/ml enzymedouble dagger in modified HEPES buffer pH 7.4 for 15 minutes at 37C. […] An aliquot is removed and counted to determine the amount of [32P]Poly(Glu:Tyr) formed. […]
Turning to `O=C(/C=C/c1ccc(O)cc1)CC(=O)/C=C/c1ccc(O)cc1`, the half-maximal activity concentration (AC50) is 6.13 µM (active).
